High-throughput results as filed in PubChem.
IL1B secr inh – qHTS for Inhibitors of Inflammasome Signaling: IL-1-beta AlphaLISA Primary Screen; THP-1 LPS/ATP IL-1B secretion, AlphaLISA, 16 h; active compounds read low; activity change, % at 57.5 µM; hit rate 4.7% among 360,000; AID 743279, 2014; in the data active = activity change below about -50%; inconclusive = mostly about -30% to -49%
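THP-1 cells pretreated 1 hr with compounds (up to 57.5 uM final), then stimulated with LPS (250 ng/mL final) plus ATP (1.25 mM final); secreted IL-1B measured by AlphaLISA after 16 hr, decreased signal indicating inhibition.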
TDP1 cell noCPT – qHTS for Inhibitors of human tyrosyl-DNA phosphodiesterase 1 (TDP1): qHTS in cells in absence of CPT. DT40 Tdp1-/- hTDP1 cells, no CPT, ATP luminescence, 48 h. Potency, µM (series often up to 46.2 µM), inactives show at the top dose activity change, negative = growth inhibition, actives largely listed as inhibitors. hit rate 15% among 420,000. AID 686978, 2013; also: potency is read from the fitted curve at half-maximal effect; nearly all actives have a fitted effect of over 55% in size
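Readout: luminescence from CellTiter-Glo after 30 min in the dark at RT. Cells: DT40 Tdp1-/- with stable hTDP1, 400/well. Exposure: compounds alone, ≥48 hr, 37 °C.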
TDP1 cell CPT – qHTS for Inhibitors of human tyrosyl-DNA phosphodiesterase 1 (TDP1): qHTS in cells in presence of CPT; chicken DT40 Tdp1-/-;hTDP1 cells + 20 nM CPT, ATP luminescence, 48 h; Potency, µM (highest dose often 46.2 µM), for inactives: at the highest dose activity change, negative = growth inhibition, most hits filed as inhibitors; hit rate 12% among 420,000; AID 686979, 2013; also: potency is read from the fitted curve at half-maximal effect; nearly all actives have a fitted effect of over 55% in size
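Cell growth measured by CellTiter-Glo luminescence after a minimum 48 h, 37 C compound exposure with 20 nM CPT in Tdp1-knockout DT40 cells stably expressing hTDP1, seeded 400/well; qHTS titration format.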
HT1080 IDH1KD tx – qHTS for induction of synthetic lethality in tumor cells producing 2HG: qHTS for the HT-1080-IDH1KD cell line. HT-1080 IDH1 knockdown viability, ATP luminescence, 48 h. AID 686971, 2013. Potency, µM (series often up to 46.1 µM), without a hit: at the highest dose activity, negative = toxicity, most hits filed as cytotoxic. hit rate 2% among 360,000;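 also: potency is read from the fitted curve at half-maximal effect; 0% = DMSO wells and -100% = cell-free medium wells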
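In this qHTS, HT-1080 cells depleted of IDH1 are exposed for 48 h at 37 °C to compound titrations. Toxicity is scored from CellTiter-Glo luminescence, with DMSO as full viability and medium alone as none.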
HT1080-NT tox – qHTS for induction of synthetic lethality in tumor cells producing 2HG: qHTS for the HT-1080-NT fibrosarcoma cell line | hit rate 1.6% among 360,000 | HT-1080-NT fibrosarcoma viability, CellTiter-Glo ATP luminescence, 48 h | AID 686970, 2013 | Potency, µM (doses to about 46.1 µM), without a hit: at the top dose activity, negative = less viability, actives largely listed as cytotoxic;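 also: NT is the 2HG producing partner of a matched IDH1 knockdown line; potency is read from the fitted curve at half-maximal effect; 0% = DMSO-treated cells and -100% = media-only wells without cells; nearly all actives have a fitted effect of over 55% in size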
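750 cells/well, RPMI + 5% FBS; 2 h settle, compound pin-transfer, 48 h at 37 degrees C. CellTiter-Glo 10 min RT, luminescence. Normalized to DMSO and media-only wells.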
* hit, by the source's call; i = inactive; ? = inconclusive; · = no result shown; [ ] = another dose, or the depositor's remark. Rows were chosen to be rich in hits. Some 19% of all compounds tested hit in one or more screens of this group. Unless noted, calls follow the shape of the dose curve; as a rule, active = well fitted curve in the direction sought with a large enough effect; inconclusive = small, poorly fitted or top-dose-only effect, or another doubt; inactive = no such curve, though single readings can be large; an effect the other way counts as inactive or inconclusive. Unless noted, % is scaled to controls: 0 for no effect and ±100 for the full control effect.

SMILES	IL1B secr inh	TDP1 cell noCPT	TDP1 cell CPT	HT1080 IDH1KD tx	HT1080-NT tox
COc1cc(-c2cc(OC)c3c(C)oc(C)c3c(=O)c2)ccc1OC(=O)c1ccccc1F	·	20.6µM*	8.2µM*	·	·
COc1ccc2nc(SCC(=O)N3CCNC3=O)[nH]c2c1	3.3	-7.1%	?	-4.5%	-3.6%
COc1ccc(CCNC(=O)c2cc(S(=O)(=O)N(C)c3ccccc3)ccc2Cl)cc1	-3.8	7.31µM*	18.4µM*	-0.2%	-0.2%
O=C(Cc1ccc(NC(=O)C2CCN(C(=O)C3CCCC3)CC2)cc1)Nc1cccc(C(=O)N2CCCCC2)c1	-3.0	-26.7%	-24.7%	4.6%	3.6%
CSc1nc(NS(=O)(=O)c2ccc(F)cc2F)nn1C	15.1	0.0%	-16.2%	7.6%	9.9%
Cc1cccc(NC(=O)CSCC(=O)N(C)Cc2c(F)cccc2Cl)c1	6.1	13µM*	?	-1.8%	1.6%
O=C(c1cc2cc3ccc(Cl)cc3nc2o1)N1CCN(Cc2ccc3c(c2)OCO3)CC1	-3.7	-20.9%	-4.2%	9.6%	22.8%
CC(C)CN1CCc2nc(Nc3ccc(F)cc3F)ncc2C1	·	?	-3.2%	·	·
CC(Oc1cccc(Cl)c1)C(=O)N1CCCN(C)CC1 (stereo not given)	0.4	1.4%	0.3%	-0.6%	-6.7%
CCN(CC)C(=S)Sc1c(-c2ccccc2)c2cc(Cl)ccc2[nH]c1=O	-61.3*	?	2.31µM*	?	-16.8%
CCN(C(=O)COC(=O)c1cc(S(=O)(=O)N(C)C)ccc1Cl)C1CCS(=O)(=O)C1 (stereo not given)	5.1	0.9%	-0.1%	2.0%	-1.4%
O=C(COc1nc2ccccc2nc1N1CCOCC1)Nc1cccc(S(=O)(=O)N2CCCCC2)c1	?	?	-19.8%	0.9%	6.7%
Cc1ccccc1C(=O)/C(C#N)=N/Nc1c(C)n(C)n(-c2ccccc2)c1=O	0.0	3.66µM*	4.61µM*	?	-26.3%
C=C(C)c1ccc(C(C)(C)NC(=O)N(Cc2ccccc2)Cc2ccco2)cc1	0.0	16.4µM*	18.4µM*	?	-27.9%
CCc1nc(N=Nc2c(O)[nH]c3ccccc23)c2c3c(sc2n1)CCC3	-24.6	16.4µM*	13µM*	21.5%	20.2%
c1ccc(-c2nnc3oc(-c4cccs4)nn23)cc1	-104.1*	11.6µM*	23.1µM*	-1.9%	6.8%
CCN(CC)S(=O)(=O)c1ccc(N2CCOCC2)c(NC(=O)c2cc(C)cc(C)c2)c1	-51.1*	18.4µM*	7.31µM*	-9.8%	-1.2%
Cc1ccc(S(=O)(=O)N2CCC[C@H]2C(=O)Nc2ccccc2Cl)cc1	-19.7	16.4µM*	4.0%	-6.1%	-4.0%
Cc1cccc(N(C)S(=O)(=O)c2csc(C(N)=O)c2)c1	2.1	6.6%	3.6%	10.6%	-1.6%
CC1=C(C(=O)Nc2ccccc2C(=O)N2CCCCC2)SCCO1	13.4	26.8%	-12.4%	3.7%	-7.2%
CC(C)c1cccc(C2=CC(=O)C[C@H](c3ccc(F)cc3)C2)c1	-21.4	?	?	-0.3%	-5.0%
CCOC(=O)C1CCCN(S(=O)(=O)c2cc3c4c(c2)CCC(=O)N4CCC3)C1 (stereo not given)	29.7	20.6µM*	23.1µM*	-23.5%	-28.3%
CCOC(=O)c1c(-c2ccccc2Cl)csc1NC(=O)c1cc(S(=O)(=O)N2CCOCC2)ccc1C	i	7.31µM*	10.3µM*	0.8%	2.2%
O=C(NCCC1=CCCCC1)c1ccc2c(c1)ncn2-c1cccc(Cl)c1	·	14.6µM*	16.4µM*	·	·
CSc1ccc(NC(=O)C2(C)CCN2C(=O)c2sccc2C)cc1 (stereo not given)	-71.4*	?	?	-6.5%	4.8%
SMILES	IL1B secr inh	TDP1 cell noCPT	TDP1 cell CPT	HT1080 IDH1KD tx	HT1080-NT tox
COCCN1C(=O)CCC1(C)C(=O)Nc1ccc2c(c1)OCCO2 (stereo not given)	-20.1	2.0%	15.5%	8.4%	28.5%
CCCn1c(NCc2cccc(OC)c2O)nc2ccccc21	-27.2	?	-22.9%	-12.9%	-15.9%
COc1ccc(OC)c(NC(=O)c2nnn(CC(=O)Nc3ccc(C(C)C)cc3)c2N)c1	·	?	-101.3%	·	·
CCN1CCN(CCc2nc3cc(NC(=O)COc4ccc(Cl)cc4)ccc3n2C)CC1	?	?	?	-27.7%	5.1%
CCC1CCCCN1S(=O)(=O)c1ccc(NC(=O)c2snnc2C)cc1 (stereo not given)	?	?	?	-22.5%	-1.1%
COc1ccc([C@H]2CC(=O)C=C(c3cccc(Br)c3)C2)cc1	-17.8	?	?	-1.0%	-5.5%
Cc1ccc2nc(-c3ccc(NC(=O)Cc4cccs4)cc3)[nH]c2c1	-19.3	?	23.1µM*	?	?
COc1ccccc1CNC(=O)C1CCN(S(=O)(=O)c2c(C)noc2/C=C/c2cccs2)CC1	·	18.4µM*	18.4µM*	·	·
CSc1ccc(NC(=O)C2(C)CCN2C(=O)C2(c3ccccc3)CC2)cc1 (stereo not given)	-7.7	?	18.4µM*	-22.1%	?
Cc1ccc2nc(-c3ccco3)c(Nc3ccc4c(c3)OCCO4)n2c1	·	?	16.4µM*	·	·
CC(NC(=O)c1ccc(NC(=O)CC2SC(N3CCCC3)=NC2=O)cc1)c1ccc(F)cc1 (stereo not given)	11.9	13.0%	-10.8%	-2.0%	11.0%[9.24 µM]
Cc1ccc2nc(Cl)c3nnnn3c2c1	-94.3*	2.59µM*	1.84µM*	13µM*	-0.2%
Cc1ccc(C(c2nnnn2CCC(C)C)N2CCN(C)CC2)cc1 (stereo not given)	-10.9	-25.1%	-14.9%	-6.4%	-0.1%
Cc1cccnc1CN1CCN(C(=O)c2cc(COc3ccc4ncccc4c3)on2)CC1	-24.0	7.31µM*	5.8µM*	?	-5.7%
